HTR5A ag – counter-screen for OPRM1-OPRD1 agonists: human HTR5A agonism | HTR5A agonist assay, luminescence, cell-based | activation, % at 9.3 µM | 0.61% of 340,000 active | AID 504692; in the data active means activation mostly above about 9.5%, no sharp cut-off; inactive means mostly below about 7.6%
Target sequence (P47898 whole entry, looked up): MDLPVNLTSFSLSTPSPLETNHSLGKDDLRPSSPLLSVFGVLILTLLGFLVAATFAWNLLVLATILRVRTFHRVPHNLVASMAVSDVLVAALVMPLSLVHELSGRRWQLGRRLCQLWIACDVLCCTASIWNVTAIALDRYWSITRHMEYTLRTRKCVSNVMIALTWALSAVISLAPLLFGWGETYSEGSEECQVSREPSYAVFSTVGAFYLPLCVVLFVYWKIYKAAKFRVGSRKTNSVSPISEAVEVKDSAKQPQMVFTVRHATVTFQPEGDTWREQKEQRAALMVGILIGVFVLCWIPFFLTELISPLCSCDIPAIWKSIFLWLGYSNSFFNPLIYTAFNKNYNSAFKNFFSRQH
MOR-DOR inv ag – inverse agonists of human mu-delta opioid receptor heterodimerization | 0.21% of 340,000 active | cell-based MOR-DOR heterodimer luminescence, inverse agonism | AID 504357 | P35372+P41143 | inhibition, % at 9.3 µM; in the data active means inhibition above about 22%, passing the limit was not always enough
MOR-DOR ag – OPRM1-OPRD1 heterodimerization agonism | 0.3% of 340,000 active | activation, % at 9.3 µM | P35372+P41143 | AID 504326 | cells, luminescence
HTR5A inv ctr – inverse agonist of human HTR5A in OPRM1-OPRD1 counter-screen; P47898; HTR5A cell line, luminescence, inverse agonism; inhibition, % at 9.3 µM; 0.083% of 340,000 active; in the data active means inhibition mostly above about 23%, no sharp cut-off; inactive means mostly below about 18%
OPRM1-D1 ag cf – OPRM1-OPRD1 heterodimer agonism, confirmation. cells, MOR-DOR heterodimerization, luminescence complementation. AID 504904. activation, % at 9.3 µM. shares compounds with MOR-DOR ag. 45% of 830 active
HTR5A ag counter – HTR5A agonism, opioid heterodimer counter-screen; HTR5A agonist counterscreen, cell luminescence; 8% of 830 active; activation, % at 9.3 µM; shares compounds with MOR-DOR ag; in the data active means activation above about 17%
A number is an active result. A selection: hits, their analogues and other compounds. The true share with any hit is near 1.1%. Unless noted, no stated cut-off is given here; in the data, active means activation above about 18%; inactive means the rest.

`CN1CCN(c2ccc(NC(=O)c3cccc(S(=O)(=O)N4CCCC4)c3)cc2)CC1` gave HTR5A ag inactive, MOR-DOR inv ag inactive, MOR-DOR ag inactive and HTR5A inv ctr inactive.
Screening Cc1ccccc1C(=O)c1c[nH]c(C(=O)NCc2ccco2)c1 returned HTR5A ag inactive, MOR-DOR inv ag inactive, MOR-DOR ag inactive and HTR5A inv ctr inactive.
`CCCCn1c(CN2CCN(c3ccc(F)cc3)CC2)nc2c1c(=O)n(C)c(=O)n2C` gave HTR5A ag inactive, MOR-DOR inv ag inactive, MOR-DOR ag inactive and HTR5A inv ctr inactive.
CC(=O)NC(CC(=O)NCC(c1ccco1)N(C)C)c1ccccc1 (configuration not stated) was read as HTR5A ag inactive, MOR-DOR inv ag inactive, MOR-DOR ag 195, HTR5A inv ctr inactive, OPRM1-D1 ag cf 226 and HTR5A ag counter inactive.
Screening COc1ccc([C@H]2CC(=O)C=C(c3c(C)cc(C)cc3C)C2)cc1 returned HTR5A ag inactive, MOR-DOR inv ag inactive, MOR-DOR ag 27, HTR5A inv ctr inactive, OPRM1-D1 ag cf inactive and HTR5A ag counter inactive.
Cc1cc(C)c(-c2cc(C(=O)Nc3cc(C)ccc3C)[nH]n2)c(O)c1 was read as HTR5A ag inactive, MOR-DOR inv ag inactive, MOR-DOR ag 20.4, HTR5A inv ctr inactive, OPRM1-D1 ag cf inactive and HTR5A ag counter inactive.
CCOC(=O)C1(CC2CC2)CCN(Cc2cn[nH]c2-c2cccc(F)c2)CC1 was read as HTR5A ag inactive, MOR-DOR inv ag inactive, MOR-DOR ag inactive and HTR5A inv ctr inactive.
For COC1=CC(=O)c2c(ccc3ncnc(N)c23)C1=O the results were HTR5A ag inactive, MOR-DOR inv ag inactive, MOR-DOR ag 41, HTR5A inv ctr inactive, OPRM1-D1 ag cf inactive and HTR5A ag counter inactive.
`CC(C)c1nc(SCC(=O)Nc2nccs2)c2ccccc2n1` gave HTR5A ag inactive, MOR-DOR inv ag inactive, MOR-DOR ag inactive and HTR5A inv ctr inactive.
For Cc1c(/C=N/n2cnnc2)c2ccccc2n1CCOc1ccc(Cl)cc1 the results were HTR5A ag inactive, MOR-DOR inv ag inactive, MOR-DOR ag inactive and HTR5A inv ctr inactive.
O=C(NCc1ccc2c(c1)OCO2)c1nc(S(=O)(=O)Cc2ccccc2)ncc1Cl was read as HTR5A ag inactive, MOR-DOR inv ag inactive, MOR-DOR ag inactive and HTR5A inv ctr inactive.
Screening COc1ccc(-n2cc(CNCc3cccnc3)c(-c3cccc(F)c3)n2)cc1 returned HTR5A ag inactive, MOR-DOR inv ag inactive, MOR-DOR ag 55.0, HTR5A inv ctr inactive, OPRM1-D1 ag cf 404.1 and HTR5A ag counter inactive.
For Cc1ccc2c(c1C)-c1c(ccc(C)c1C)C(=O)C2=O the results were HTR5A ag inactive, MOR-DOR inv ag inactive, MOR-DOR ag 21.3, HTR5A inv ctr inactive, OPRM1-D1 ag cf 20.8 and HTR5A ag counter inactive.
`CCCCCCCN(c1ccccc1)[C@@H]1C[C@H]2CCCC(=O)N3CC[C@@H](C1)[C@@H]23` gave HTR5A ag inactive, MOR-DOR inv ag inactive, MOR-DOR ag 18.8, HTR5A inv ctr inactive, OPRM1-D1 ag cf inactive and HTR5A ag counter inactive.
Screening O=C(Nc1ccccc1N1CCOCC1)c1ccc2nc[nH]c2c1 returned HTR5A ag inactive, MOR-DOR inv ag inactive, MOR-DOR ag 18.9, HTR5A inv ctr inactive, OPRM1-D1 ag cf inactive and HTR5A ag counter inactive.
O=C(c1ccccn1)N(Cc1cccs1)C1(C(=O)NC2CCCCC2)CCCCC1 was read as HTR5A ag inactive, MOR-DOR inv ag inactive, MOR-DOR ag 28, HTR5A inv ctr inactive, OPRM1-D1 ag cf inactive and HTR5A ag counter inactive.
For C/C(=N/Nc1ccc([N+](=O)[O-])cc1)c1ccc(C)cc1C the results were HTR5A ag inactive, MOR-DOR inv ag inactive, MOR-DOR ag inactive and HTR5A inv ctr inactive.
`COc1ccccc1NS(=O)(=O)c1cc(-c2cc(C)no2)ccc1OC` gave HTR5A ag inactive, MOR-DOR inv ag inactive, MOR-DOR ag inactive and HTR5A inv ctr inactive.
Screening O=C(NCC(c1ccc(F)cc1)N1CCOCC1)c1ccc(-c2ccccc2)cc1 (configuration not stated) returned HTR5A ag inactive, MOR-DOR inv ag inactive, MOR-DOR ag 21, HTR5A inv ctr inactive, OPRM1-D1 ag cf inactive and HTR5A ag counter inactive.
`COc1ccc(Cl)cc1NC(=O)CN1CCN(S(=O)(=O)N2CCOCC2)CC1` gave HTR5A ag inactive, MOR-DOR inv ag inactive, MOR-DOR ag inactive and HTR5A inv ctr inactive.
`O=C(CN1C(=O)NC2(CCc3ccccc32)C1=O)c1cccs1` (configuration not stated) gave HTR5A ag inactive, MOR-DOR inv ag inactive, MOR-DOR ag inactive and HTR5A inv ctr inactive.
Screening COCCNC(=O)CN(C(=O)Cn1nnc2ccccc21)c1ccc(C)c(F)c1 returned HTR5A ag inactive, MOR-DOR inv ag inactive, MOR-DOR ag inactive and HTR5A inv ctr inactive.
Cc1cc(/C=C2\SC(=S)N(C)C2=O)c(C)n1-c1ccc(O)cc1 was read as HTR5A ag inactive, MOR-DOR inv ag inactive, MOR-DOR ag 51.9, HTR5A inv ctr inactive, OPRM1-D1 ag cf 33.1 and HTR5A ag counter inactive.
`CCOC(=O)C1=C(c2ccccc2)NC(=O)NC1c1ccc(O)c(Cl)c1` (configuration not stated) gave HTR5A ag 31, MOR-DOR inv ag inactive, MOR-DOR ag 103, HTR5A inv ctr inactive, OPRM1-D1 ag cf 82 and HTR5A ag counter 28.
`Cc1onc(-c2ccccc2)c1C(=O)NNC(=S)NC(=O)/C=C/c1ccccc1` gave HTR5A ag inactive, MOR-DOR inv ag inactive, MOR-DOR ag inactive and HTR5A inv ctr inactive.
Screening CCOc1ccc(NC(=O)c2[nH]c(C)c(C(C)=O)c2C)cc1 returned HTR5A ag inactive, MOR-DOR inv ag inactive, MOR-DOR ag inactive and HTR5A inv ctr inactive.
`COc1ccc(C(=O)c2ccc(OC)c(Br)c2)cc1Br` gave HTR5A ag inactive, MOR-DOR inv ag inactive, MOR-DOR ag inactive and HTR5A inv ctr inactive.
`COc1ccc2c(c1)c(N=NC(N)=S)c(O)n2CC(=O)c1ccccc1` gave HTR5A ag inactive, MOR-DOR inv ag inactive, MOR-DOR ag 19, HTR5A inv ctr inactive, OPRM1-D1 ag cf inactive and HTR5A ag counter inactive.
COc1ccc(CNC(=O)[C@]2(C)CCC[C@@]3(C)C4CC[C@@]5(C)C[C@]4(CCC32)CC5=O)cc1 (some centres not stated) was read as HTR5A ag inactive, MOR-DOR inv ag inactive, MOR-DOR ag inactive and HTR5A inv ctr inactive.
Screening CCNS(=O)(=O)c1ccc(NC(=O)Nc2ccc3c(c2)OCO3)cc1 returned HTR5A ag inactive, MOR-DOR inv ag inactive, MOR-DOR ag 110.6, HTR5A inv ctr inactive, OPRM1-D1 ag cf 72.7 and HTR5A ag counter inactive.

Screening data (PubChem BioAssay)
